For nine molecules, z-score and composite z-score results are on record in PubChem BioAssay.

Assay [1] in a line: compound effects on lung adenocarcinoma cell viability – A549, calcein-AM fluorescence, 48 h, basal, profiling panel (AID 1162). Note: test concentration not given here. The note with it: higher = more signal.
The nature of assay [2]: compound effects on differentiated 3T3-L1 adipocyte viability – cell-based, 3T3-L1 adipocytes, calcein-AM fluorescence, 48 h, basal, profiling panel (AID 1163). Note: test concentration not given here. The following applies: 3T3-L1 adipocytes viability, higher = more signal.
The nature of assay [3]: compound effects on hepatocellular carcinoma cell viability – HepG2, calcein-AM fluorescence, 48 h, basal, profiling panel (AID 1164). Note: test concentration not given here. The note with it: higher = more signal.
Assay [4] in a line: compound effects on multiple myeloma cell viability – MM1S, calcein-AM fluorescence, 48 h, basal, profiling panel (AID 1165).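 Note: viability of MM1S multiple myeloma cells under basal unstimulated conditions; test concentration not given here.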 The following applies: higher = more signal.
A short description of assay [5]: calcein-AM signal in unstimulated myeloma cells – cell-based, calcein-AM fluorescence, 48 h, PK04 Diversity Set, profiling panel (AID 1166).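 Note: cells grown under basal conditions without added stimulus; test concentration not given here.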 The following applies: RPMI8226 myeloma viability, higher = more signal.
The nature of assay [6]: JC-1 mitochondrial signal, unstimulated HepG2 cells – cell-based, JC-1 fluorescence, 24 h, 100 nL compound, profiling panel (AID 1167). Note: test concentration not given here. The following applies: HepG2 mitochondrial potential, higher = more signal.
Assay [7] can be described thus: JC-1 mitochondrial signal, unstimulated adipocytes – cell-based, JC-1 fluorescence, 3T3-L1 adipocytes, 24 h, 100 nL compound, profiling panel (AID 1168). Note: test concentration not given here. The following applies: JC-1 mitochondrial fluorescence, higher = more signal, called active from +8 up or from −8 down.
The nature of assay [8]: JC-1 mitochondrial signal, unstimulated myeloma cells – cell-based, JC-1 fluorescence, RPMI8226, 24 h, 100 nL compound, profiling panel (AID 1169). Note: test concentration not given here. The following applies: JC-1 mitochondrial potential fluorescence, higher = more signal.
Assay [9] can be described thus: JC-1 mitochondrial signal, unstimulated MM1S myeloma – cell-based, JC-1 fluorescence, 24 h, 100 nL compound, profiling panel (AID 1170). Note: test concentration not given here. The following applies: MM1S mitochondrial potential, higher = more signal.
Assay [10] in a line: resazurin metabolic signal in A549 cells – cell-based, resazurin fluorescence, 24 h, PK04 Diversity Set, profiling panel (AID 1171). Note: test concentration not given here. The note with it: A549 viability, higher = more signal, called active from +8 up or from −8 down. Background: Alamar Blue is a resazurin reagent that responds to reducing activity.
A short description of assay [11]: resazurin metabolic signal in HepG2 cells – cell-based, resazurin fluorescence, 24 h, PK04 Diversity Set, profiling panel (AID 1172). Note: test concentration not given here. The note with it: HepG2 viability, higher = more signal.
A short description of assay [12]: budding yeast growth changes without added modifier – OD600, strain BY4716, 24 h, basal condition, primary screen (AID 1173). The note with it: S. cerevisiae BY4716 growth, OD600, 24 h; higher = more signal, called active from +8 up or from −8 down.
The nature of assay [13]: viability profiling in MM1S myeloma cells – cell-based, resazurin fluorescence, basal, 24 h, PK04 Diversity Set, profiling panel (AID 1174). Note: test concentration not given here. The following applies: higher = more signal, called active from +8 up or from −8 down.
Assay [14] has as its target Dihydroorotate dehydrogenase (quinone), mitochondrial (Plasmodium falciparum (isolate 3D7)) (UniProt Q08210). Briefly: inhibition of P. falciparum DHODH – biochemical, C-terminal His tag, absorbance 600 nm, primary screen (AID 1175).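 Note: recombinant parasite enzyme with a five histidine tag at its C terminus; test concentration not given here.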 The following applies: PfDHODH enzyme, DCIP absorbance 600 nm; higher = more signal, called active from +8 up or from −8 down.
Assay [15] is described as follows: inhibition of PAO1 biofilm formation – strain PAO1, LB-PBS medium, absorbance 600 nm, primary screen (AID 1176). Note: test concentration not given here. The note with it: P. aeruginosa PAO1 growth/biofilm, A600, 12 h; higher = more signal.
Assay [16] can be described thus: growth modulation of vineyard yeast isolate – strain RM11-1a, OD600, basal, 24 h, primary screen (AID 1177).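 Note: cultures grown under basal conditions with no added stressor; test concentration not given here.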 The following applies: S. cerevisiae RM11-1a growth, OD600, 24 h; higher = more signal, called active from +8 up or from −8 down.
Assay [17] can be described thus: growth of efflux-deficient E. coli DRC39 – strain DRC39, OD650, 24 h, E. coli filamentation inducers, primary screen (AID 1178).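 Note: growth measured as culture turbidity by optical density at 650 nm; test concentration not given here.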 The following applies: E. coli DRC39 acrAB, higher = more signal, called active from +8 up or from −8 down.
Assay [18] in a line: growth of efflux-deficient E. coli DRC39 – strain DRC39, OD650, 48 h, E. coli filamentation inducers, primary screen (AID 1179).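 Note: screen aims at cell division blockers that make cells filament.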 The note with it: E. coli DRC39 delta-acrAB growth, higher = more signal, called active from +8 up or from −8 down.
A short description of assay [19]: viability profiling in RPMI8226 myeloma cells – cell-based, resazurin fluorescence, basal, 24 h, PK04 Diversity Set, profiling panel (AID 1180).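 Note: RPMI8826 multiple myeloma cell line at 5000 cells per well; test concentration not given here.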 The note with it: higher = more signal.
In assay [20] the target is E3 ubiquitin-protein ligase XIAP (Homo sapiens) (UniProt P98170). Briefly: small molecules binding XIAP protein – biophysical, small-molecule microarray, fluorescence 635 nm, primary screen (AID 1181).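 Note: score merges 667 nm emission and signal to noise over triplicate slides.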 The following applies: higher = more signal.

Active and inactive are the calls of the source. Unless noted, the rule behind the calls is not given here.

Sequence of Dihydroorotate dehydrogenase (quinone), mitochondrial (Plasmodium falciparum (isolate 3D7)) (Q08210 whole entry, looked up): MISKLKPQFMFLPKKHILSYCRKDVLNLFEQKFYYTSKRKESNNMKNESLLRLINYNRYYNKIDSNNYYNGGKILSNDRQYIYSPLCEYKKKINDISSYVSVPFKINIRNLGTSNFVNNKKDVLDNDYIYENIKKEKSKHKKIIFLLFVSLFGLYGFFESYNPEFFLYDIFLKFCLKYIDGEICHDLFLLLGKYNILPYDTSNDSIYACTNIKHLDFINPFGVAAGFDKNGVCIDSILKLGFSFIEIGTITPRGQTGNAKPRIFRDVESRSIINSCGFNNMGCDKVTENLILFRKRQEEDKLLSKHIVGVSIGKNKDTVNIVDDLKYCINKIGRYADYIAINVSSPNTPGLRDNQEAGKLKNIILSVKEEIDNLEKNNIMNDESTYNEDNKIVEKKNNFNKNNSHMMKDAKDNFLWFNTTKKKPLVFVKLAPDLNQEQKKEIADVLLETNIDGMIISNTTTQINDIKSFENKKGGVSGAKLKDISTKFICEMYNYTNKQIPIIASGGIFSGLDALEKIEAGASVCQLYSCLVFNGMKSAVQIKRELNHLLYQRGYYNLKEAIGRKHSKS
Sequence of E3 ubiquitin-protein ligase XIAP (Homo sapiens) (P98170 whole entry, looked up): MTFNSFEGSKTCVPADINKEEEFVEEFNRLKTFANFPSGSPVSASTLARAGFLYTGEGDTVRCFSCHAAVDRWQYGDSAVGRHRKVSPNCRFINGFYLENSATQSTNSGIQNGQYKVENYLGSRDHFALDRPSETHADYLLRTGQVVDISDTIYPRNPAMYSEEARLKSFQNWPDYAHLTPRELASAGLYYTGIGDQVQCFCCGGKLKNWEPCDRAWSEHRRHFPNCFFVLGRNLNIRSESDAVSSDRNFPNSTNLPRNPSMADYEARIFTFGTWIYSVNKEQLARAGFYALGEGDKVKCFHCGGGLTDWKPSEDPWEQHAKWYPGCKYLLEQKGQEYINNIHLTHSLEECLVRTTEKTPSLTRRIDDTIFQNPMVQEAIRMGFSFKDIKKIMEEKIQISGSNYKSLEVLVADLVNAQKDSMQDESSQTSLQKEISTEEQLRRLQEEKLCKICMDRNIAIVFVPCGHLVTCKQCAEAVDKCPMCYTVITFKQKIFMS

Take `CCOC(=O)C[C@H]1[C@H](OC(=O)c2cc3ccccc3oc2=O)[C@@H](NC(=O)c2ccccc2)c2cc(OCCCO)ccc2N1C(=O)c1ccc2ccccc2n1`: the z-score in [1] is 0.282; in [2], 0.785; in assay [3], -0.112; in [4], -0.0357; in assay [5], -1.08; in [6], -0.314. Further, the z-score in [7] was 0.122 (inactive); in [8], -0.311; in assay [9], -0.0496; in [10], -0.886 (inactive); in assay [11] it was -0.359; in assay [12], -0.594 (inactive). Moreover, the z-score in assay [13] was -1.04 (inactive); in assay [15] it was -0.246 (inactive); in assay [16] it was -0.5 (inactive); in assay [17] it was -0.741 (inactive); in assay [18], -1.2 (inactive); in [19], -1.16. The composite z-score was 0.542 (inactive) in assay [14] and -0.28 in [20].

As for `NCCCCCNC(=O)[C@@H]1C[C@@H]2C(=O)N[C@@H](Cc3ccccc3)C(=O)N2[C@@H]1c1ccc(O)cc1`, the z-score in assay [1] is -0.119; in [2] it was 0.588; in [3], -0.0207; in [4] it was -1.4; in assay [5] it was -0.0144; in assay [6] it was 0.181. The z-score in [7] is -0.0278 (inactive); in [8], 0.00631; in assay [9] it was 0.397; in assay [10], -0.0029 (inactive); in assay [11], -1.74; in assay [12], -0.576 (inactive). Besides, the z-score in [13] is -0.0591 (inactive); in assay [15], 1.07 (inactive); in [16] it was -0.56 (inactive); in assay [17], -0.598 (inactive); in assay [18] it was -0.384 (inactive); in [19], 0.15. The composite z-score in assay [14] is -0.0741 (inactive); in assay [20] it was 0.013.

For the molecule `C=CCNC(=O)[C@@H]1[C@H]2C(=O)O[C@H](c3ccccc3)[C@H](c3ccccc3)N2[C@H](c2ccc(O)cc2)[C@@]12C(=O)Nc1ccc(C#CCNC(N)=O)cc12`, the z-score was 0.0067 in [1]; 1.09 in assay [2]; 0.767 in assay [3]; -0.925 in assay [4]; -0.179 in assay [5]; -1.14 in [6]. The z-score in [7] was -1.07 (inactive); in [8] it was -0.994; in [9], 0.435; in assay [10] it was 0.552 (inactive); in [11], -0.361; in [12], 0.295 (inactive). Moreover, the z-score is 0.194 (inactive) in [13]; 0.0485 (inactive) in [15]; 0.24 (inactive) in assay [16]; -0.0851 (inactive) in assay [17]; -0.124 (inactive) in assay [18]; 0.221 in [19]. The composite z-score in [14] was -0.433 (inactive); in assay [20], -0.33.

Consider `CC1CC/C=C\[C@H]2OC34C=CCN(C(C)(C)C)C(=O)[C@H]3N(C(C)CO)C(=O)[C@@H]4C2C(=O)O1` (stereo not given in full), for which the z-score is 0.593 in assay [1]; -0.691 in assay [2]; 0.292 in assay [3]; 0.771 in [4]; -0.192 in assay [5]; -0.0168 in assay [6]. Besides, the z-score is -0.43 (inactive) in assay [7]; -0.164 in assay [8]; -0.726 in assay [9]; -0.388 (inactive) in assay [10]; 0.0366 in assay [11]; -0.623 (inactive) in assay [12]. In addition, the z-score in assay [13] was -2.21 (inactive); in assay [15] it was -0.525 (inactive); in assay [16], 0.723 (inactive); in [17] it was 0.606 (inactive); in assay [18], 0.771 (inactive); in assay [19], -0.0501. Moreover, the figures for the composite z-score in assay [14] and in [20] were -3.09 (inactive) and 0.501, respectively.

As to `COC(=O)[C@@]1(Cc2ccc(OC)cc2)[C@@H]2C(=CC(=O)[C@H]2CC(=O)C(=O)N2CCCC2)CN1C(=O)c1ccccc1`, the z-score in assay [1] is -0.0504; in [2], -0.386; in assay [3], -0.167; in [4] it was -0.565; in [5], -1.17; in assay [6] it was 0.718. For the same molecule, the z-score in [7] is -0.407 (inactive); in assay [8] it was -0.356; in [9], -1.69; in assay [10], 0.408 (inactive); in [11], 1.82; in [12] it was 1.1 (inactive). The z-score in assay [13] was -0.846 (inactive); in assay [15], -0.374 (inactive); in assay [16], 0.423 (inactive); in assay [17], -0.0187 (inactive); in assay [18], 0.798 (inactive); in assay [19] it was -0.663. In addition, the composite z-score in [14] is 1.7 (inactive); in assay [20], -0.0118.

Turning to `COC(=O)[C@@]1(CCS(=O)(=O)c2ccccc2)N=C(c2ccc(OCCCO)cc2)O[C@H]1c1ccccc1CN=[N+]=[N-]`, the z-score in [1] was -1.33; in assay [2], -0.688; in assay [3], -1.12; in assay [4] it was -1.92; in [5] it was -2.59; in [6], -1.13. For the same molecule, the z-score is 0.877 (inactive) in assay [7]; -1.22 in assay [8]; -1.56 in [9]; -2.08 (inactive) in [10]; -0.882 in assay [11]; 1.38 (inactive) in assay [12]. Also, the z-score in [13] is -3.13 (inactive); in assay [15], 0.92 (inactive); in [16], 0.642 (inactive); in assay [17], 0.163 (inactive); in assay [18] it was -0.154 (inactive); in assay [19], -2.55. The composite z-score in assay [14] is 0.484 (inactive); in [20], 0.316.

Take `O=C1O[C@H](c2ccccc2)[C@H](c2ccccc2)N2[C@H]1[C@@H](C(=O)N1CCCCCCC1)[C@]1(C(=O)Nc3ccc(C#CC4=CCCCC4)cc31)[C@H]2c1ccc(OCCO)cc1`: the z-score in assay [1] is -0.733; in assay [2], 1.67; in assay [3], -0.103; in assay [4], -0.0425; in assay [5], -1.4; in assay [6], -1.68. Moreover, the z-score in [7] was -5.35 (inactive); in [8], -1.02; in [9] it was -0.729; in assay [10], -0.0973 (inactive); in [11], -0.881; in [12] it was 0.362 (inactive). Besides, the z-score in [13] was 0.241 (inactive); in [15], 2.25 (inactive); in assay [16] it was 0.6 (inactive); in assay [17] it was 0.825 (inactive); in assay [18], 0.286 (inactive); in assay [19], 0.326. Besides, the composite z-score in [14] is -0.585 (inactive); in [20] it was 1.08.

Regarding `C=C(C(=O)CC[C@@H](OC(=O)c1cccnc1)c1ccccc1OCCO)C(C)C`, the z-score in assay [1] is -0.125; in [2], 0.909; in [3], -0.599; in [4], -1.81; in [5] it was -1.08; in [6], -1.17. Moreover, the z-score is 0.208 (inactive) in [7]; -0.356 in assay [8]; -1.07 in assay [9]; -0.414 (inactive) in assay [10]; -0.0206 in assay [11]; -1.51 (inactive) in [12]. For the same molecule, the z-score in [13] is -0.444 (inactive); in assay [15] it was 0.613 (inactive); in assay [16] it was -0.337 (inactive); in [17] it was 0.335 (inactive); in [18], 0.195 (inactive); in assay [19], -0.632. Moreover, the values for the composite z-score in assay [14] and in assay [20] were -0.0125 (inactive) and -0.0872, respectively.

On to `COCCOC(=O)N1C(=O)[C@@]2(c3ccccc31)[C@H](c1ccc(O)cc1)N1[C@H](c3ccccc3)[C@H](c3ccccc3)OC(=O)[C@H]1[C@@H]2C(=O)Nc1nc2ccccc2s1`, for which the z-score in assay [1] is 0.982; in assay [2], 0.267; in assay [3], 0.818; in assay [4], -1.49; in assay [5], -2.22; in [6], -3.87. The z-score was -1.17 (inactive) in assay [7]; -0.883 in [8]; -1.21 in assay [9]; 0.185 (inactive) in assay [10]; -0.175 in [11]; 0.183 (inactive) in [12]. The z-score in [13] is -1.1 (inactive); in assay [15] it was 0.995 (inactive); in assay [16], 0.941 (inactive); in assay [17], 0.411 (inactive); in assay [18], 1.37 (inactive); in [19] it was -0.456. The composite z-score in assay [14] was 0.553 (inactive); in assay [20] it was -0.02.
